# Data taken from the supplement of paper PMC4466140.
# What was measured:
# Assay in all cases: SPOT peptide array binding signal intensity (averaged, normalized) (arbitrary units (background-subtracted, floor 0; scale differs between SH3 domains)); higher = stronger binding of the SH3 domain to the peptide
# [1] = biological target: AgAbp1
# Description: (§1)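 GST-tagged SH3 domains from S. cerevisiae (Sc), A. gossypii (Ag), C. albicans (Ca) and S. pombe (Sp) were incubated at 10 ug/ml overnight at 4 C on cellulose SPOT membranes carrying 292 synthetic 15-mer peptides mined from the S. cerevisiae proteome (cysteines replaced by serines). Binding was detected with anti-GST antibody, HRP secondary and chemiluminescence, quantified with Genespotter, and reported as normalized spot intensities averaged over biological replicates.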
# [2] = biological target: AgBbc1
# Description: as §1
# [3] = biological target: AgBem1-D1
# Description: as §1
# [4] = biological target: AgBzz1-D1
# Description: as §1
# [5] = biological target: AgBzz1-D2
# Description: as §1
# [6] = biological target: AgCyk3
# Description: as §1
# [7] = biological target: AgFus1
# Description: as §1
# [8] = biological target: AgHof1
# Description: as §1
# [9] = biological target: AgHse1
# Description: as §1
# [10] = biological target: AgLsb1
# Description: as §1
# [11] = biological target: AgLsb4
# Description: as §1
# [12] = biological target: AgMyo5
# Description: as §1
# [13] = biological target: AgNbp2
# Description: as §1
# [14] = biological target: AgRvs167
# Description: as §1
# [15] = biological target: AgSho1
# Description: as §1
# [16] = biological target: AgSla1-D1-D2
# Description: as §1
# [17] = biological target: AgSla1-D3
# Description: as §1
# [18] = biological target: CaAbp1-D1
# Description: as §1
# [19] = biological target: CaAbp1-D2
# Description: as §1
# [20] = biological target: CaBbc1
# Description: as §1
# [21] = biological target: CaBem1-D1
# Description: as §1
# [22] = biological target: CaBzz1-D1
# Description: as §1
# [23] = biological target: CaBzz1-D2
# Description: as §1
# [24] = biological target: CaCyk3
# Description: as §1
# [25] = biological target: CaFus1
# Description: as §1
# [26] = biological target: CaHof1
# Description: as §1
# [27] = biological target: CaHse1
# Description: as §1
# [28] = biological target: CaLsb1
# Description: as §1
# [29] = biological target: CaLsb4
# Description: as §1
# [30] = biological target: CaMyo5
# Description: as §1
# [31] = biological target: CaNbp2
# Description: as §1
# [32] = biological target: CaRvs167
# Description: as §1
# [33] = biological target: CaRvs167-3
# Description: as §1
# [34] = biological target: CaSho1
# Description: as §1
# [35] = biological target: CaSla1-D1-D2
# Description: as §1
# [36] = biological target: CaSla1-D3
# Description: as §1
# [37] = biological target: ScAbp1
# Description: as §1
# [38] = biological target: ScBbc1
# Description: as §1
# [39] = biological target: ScBem1-D1
# Description: as §1
# [40] = biological target: ScBzz1-D1
# Description: as §1
# [41] = biological target: ScBzz1-D2
# Description: as §1
# [42] = biological target: ScCyk3
# Description: as §1
# [43] = biological target: ScFus1
# Description: as §1
# [44] = biological target: ScHof1
# Description: as §1
# [45] = biological target: ScHse1
# Description: as §1
# [46] = biological target: ScLsb1
# Description: as §1
# [47] = biological target: ScLsb2
# Description: as §1
# [48] = biological target: ScLsb3
# Description: as §1
# [49] = biological target: ScLsb4
# Description: as §1
# [50] = biological target: ScMyo3
# Description: as §1
# [51] = biological target: ScMyo5
# Description: as §1
# [52] = biological target: ScNbp2
# Description: as §1
# [53] = biological target: ScPex13
# Description: as §1
# [54] = biological target: ScRvs167
# Description: as §1
# [55] = biological target: ScSho1
# Description: as §1
# [56] = biological target: ScSla1-D1-D2
# Description: as §1
# [57] = biological target: ScSla1-D3
# Description: as §1
# [58] = biological target: SpAbp1-D1
# Description: as §1
# [59] = biological target: SpBbc1
# Description: as §1
# [60] = biological target: SpBzz1-D1
# Description: as §1
# [61] = biological target: SpBzz1-D2
# Description: as §1
# [62] = biological target: SpCyk3
# Description: as §1
# [63] = biological target: SpHof1
# Description: as §1
# [64] = biological target: SpHof1-2
# Description: as §1
# [65] = biological target: SpHof1-3
# Description: as §1
# [66] = biological target: SpHse1
# Description: as §1
# [67] = biological target: SpLsb1
# Description: as §1
# [68] = biological target: SpLsb4
# Description: as §1
# [69] = biological target: SpMyo1
# Description: as §1
# [70] = biological target: SpNbp2
# Description: as §1
# [71] = biological target: SpPex13
# Description: as §1
# [72] = biological target: SpRvs167
# Description: as §1
# [73] = biological target: SpSla1-D1-D2
# Description: as §1
# [74] = biological target: SpSla1-D3
# Description: as §1
binder,measurement,setting,value
NLKKRPPTAPQRKIS,SPOT peptide array binding signal intensity,[1],2190
same,SPOT peptide array binding signal intensity,[2],265
same,SPOT peptide array binding signal intensity,[3],28.5
same,SPOT peptide array binding signal intensity,[4],277
same,SPOT peptide array binding signal intensity,[5],199
same,SPOT peptide array binding signal intensity,[6],≤ 0
same,SPOT peptide array binding signal intensity,[7],110
same,SPOT peptide array binding signal intensity,[8],60
same,SPOT peptide array binding signal intensity,[9],1520
same,SPOT peptide array binding signal intensity,[10],2.25
same,SPOT peptide array binding signal intensity,[11],109
same,SPOT peptide array binding signal intensity,[12],≤ 0
same,SPOT peptide array binding signal intensity,[13],245
same,SPOT peptide array binding signal intensity,[14],13.5
same,SPOT peptide array binding signal intensity,[15],33.5
same,SPOT peptide array binding signal intensity,[16],370
same,SPOT peptide array binding signal intensity,[17],28.2
same,SPOT peptide array binding signal intensity,[18],5270
same,SPOT peptide array binding signal intensity,[19],6470
same,SPOT peptide array binding signal intensity,[20],646
same,SPOT peptide array binding signal intensity,[21],48.5
same,SPOT peptide array binding signal intensity,[22],727
same,SPOT peptide array binding signal intensity,[23],2010
same,SPOT peptide array binding signal intensity,[24],3
same,SPOT peptide array binding signal intensity,[25],254
same,SPOT peptide array binding signal intensity,[26],1
same,SPOT peptide array binding signal intensity,[27],34.5
same,SPOT peptide array binding signal intensity,[28],≤ 0
same,SPOT peptide array binding signal intensity,[29],942
same,SPOT peptide array binding signal intensity,[30],4.5
same,SPOT peptide array binding signal intensity,[31],764
same,SPOT peptide array binding signal intensity,[32],32
same,SPOT peptide array binding signal intensity,[33],67.8
same,SPOT peptide array binding signal intensity,[34],170
same,SPOT peptide array binding signal intensity,[35],1470
same,SPOT peptide array binding signal intensity,[36],6.5
same,SPOT peptide array binding signal intensity,[37],2890
same,SPOT peptide array binding signal intensity,[38],56.8
same,SPOT peptide array binding signal intensity,[39],8
same,SPOT peptide array binding signal intensity,[40],258
same,SPOT peptide array binding signal intensity,[41],34
same,SPOT peptide array binding signal intensity,[42],13
same,SPOT peptide array binding signal intensity,[43],80
same,SPOT peptide array binding signal intensity,[44],2.75
same,SPOT peptide array binding signal intensity,[45],1640
same,SPOT peptide array binding signal intensity,[46],32.5
same,SPOT peptide array binding signal intensity,[47],3.5
same,SPOT peptide array binding signal intensity,[48],2500
same,SPOT peptide array binding signal intensity,[49],100
same,SPOT peptide array binding signal intensity,[50],9.5
same,SPOT peptide array binding signal intensity,[51],6.5
same,SPOT peptide array binding signal intensity,[52],578
same,SPOT peptide array binding signal intensity,[53],1.75
same,SPOT peptide array binding signal intensity,[54],708
same,SPOT peptide array binding signal intensity,[55],367
same,SPOT peptide array binding signal intensity,[56],1690
same,SPOT peptide array binding signal intensity,[57],8.25
same,SPOT peptide array binding signal intensity,[58],2030
same,SPOT peptide array binding signal intensity,[59],11
same,SPOT peptide array binding signal intensity,[60],641
same,SPOT peptide array binding signal intensity,[61],8.5
same,SPOT peptide array binding signal intensity,[62],≤ 0
same,SPOT peptide array binding signal intensity,[63],192
same,SPOT peptide array binding signal intensity,[64],12.8
same,SPOT peptide array binding signal intensity,[65],77.2
same,SPOT peptide array binding signal intensity,[66],1160
same,SPOT peptide array binding signal intensity,[67],9
same,SPOT peptide array binding signal intensity,[68],2350
same,SPOT peptide array binding signal intensity,[69],10.2
same,SPOT peptide array binding signal intensity,[70],303
same,SPOT peptide array binding signal intensity,[71],6
same,SPOT peptide array binding signal intensity,[72],539
same,SPOT peptide array binding signal intensity,[73],13
same,SPOT peptide array binding signal intensity,[74],6
